This is an account of results in PubChem BioAssay (NCI).

A short description of assay [1]: NCI Yeast Anticancer Drug Screen. Data for the rad50 strain (AID 155).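 Further: 0% = growth of vehicle-only cultures of the same strain.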 The settings on record: S. cerevisiae rad50 strain growth inhibition, hits give high values. In short, it runs like this:
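Genetically altered yeast (DNA repair pathway); compound treatment; growth inhibition vs vehicle ctrl.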

A short description of assay [2]: NCI Yeast Anticancer Drug Screen. Data for the mec2-1 strain (AID 157). The settings on record: S. cerevisiae mec2-1 strain, hits give high values. The gist of the method:
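Cells of the genetically defined mec2-1 yeast strain are incubated with test compound. Inhibition of growth is calculated against vehicle-treated controls.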

Assay [3] can be described thus: NCI Yeast Anticancer Drug Screen. Data for the sgs1 mgt1 strain (AID 161).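 Further: 0% = growth of cultures given vehicle only.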 The settings on record: S. cerevisiae sgs1 mgt1 strain, hits give high values. The gist of the method: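 Inhibition of yeast growth, normalised to vehicle-treated controls, is reported for a strain bearing genetic alterations in DNA damage repair.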
Assay [4] is described as follows: NCI Yeast Anticancer Drug Screen. Data for the cln2 rad14 strain (AID 165).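 Further: 0% = growth equal to vehicle treated cultures.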 The settings on record: S. cerevisiae cln2 rad14 strain, hits give high values. The gist of the method: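 The screen exposed genetically defined yeast (cln2 rad14) to test compounds and scored growth inhibition relative to vehicle-treated controls.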
Assay [5] can be described thus: NCI Yeast Anticancer Drug Screen. Data for the bub3 strain (AID 167). The settings on record: S. cerevisiae bub3 mutant strain, hits give high values. The gist of the method: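 Yeast carrying a defined mutation is treated with each compound, and growth is compared with that of vehicle-exposed cells to give inhibition.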
Assay [6] can be described thus: NCI Yeast Anticancer Drug Screen. Data for the mlh1 rad18 strain (AID 175). The settings on record: S. cerevisiae mlh1 rad18 strain growth inhibition, hits give high values. The gist of the method: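 Compound-treated yeast growth, normalised to vehicle controls. Strain bears defined DNA repair mutations.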
Setting [7] is: at 5.0 µM (retest, dose inferred, filed as 0.5).
[8] abbreviates: at 50.0 µM (retest, dose inferred, filed as 5.0).

Compounds without any hit were thinned out: in the full panel of roughly 79,000, 15% have a hit. Unmarked numbers belong to inactive results. Active and inactive are the calls of the source. No stated cut-off is given here; in the data, active means growth inhibition above about 70%; inactive means the rest.

Regarding `O=[N+]([O-])c1cc(Br)cc2c1nc(NCCCO)c1ccccc12`, the growth inhibition was 42% in assay [1] (setting [7]); 93% (active) in assay [1] (setting [8]); 95.7% (active) in assay [1] (at 50.0 µM); 11% in assay [2] (setting [7]); 92% (active) in assay [2] (setting [8]); 96.4% (active) in assay [2] (at 50.0 µM). In addition, the growth inhibition was 43% in assay [3] (setting [7]); 96% (active) in assay [3] (setting [8]); 98.5% (active) in assay [3] (at 50.0 µM); 33% in assay [4] (setting [7]); 89% (active) in assay [4] (setting [8]); 94.3% (active) in assay [4] (at 50.0 µM). The growth inhibition in assay [5] (setting [7]) was 12%; in assay [5] (setting [8]), 96% (active); in assay [5] (at 50.0 µM), 94.6% (active); in assay [6] (setting [7]) it was 59%; in assay [6] (setting [8]) it was 97% (active); in assay [6] (at 50.0 µM), 98.8% (active).
Regarding `CCCCCC(CCCCC)OC(=O)CCN(CCCCC)CCCCC`, the growth inhibition in assay [1] (setting [7]) was 2%; in assay [1] (setting [8]) it was 81% (active); in assay [1] (at 50.0 µM) it was 74% (active); in assay [2] (setting [7]), 6%; in assay [2] (setting [8]), 86% (active); in assay [2] (at 50.0 µM), 46.1%. Besides, the growth inhibition was 14% in assay [3] (setting [7]); 97% (active) in assay [3] (setting [8]); 84% (active) in assay [3] (at 50.0 µM); 5% in assay [4] (setting [7]); 75% (active) in assay [4] (setting [8]); 72% (active) in assay [4] (at 50.0 µM). For the same compound, the growth inhibition in assay [5] (setting [7]) was 1%; in assay [5] (setting [8]), 87% (active); in assay [5] (at 50.0 µM), 51.9%; in assay [6] (setting [7]) it was 3%; in assay [6] (setting [8]), 94% (active); in assay [6] (at 50.0 µM), 68.9%.
Regarding `Cc1ccccc1C1SCc2nc3ccccc3n21` (configuration not stated), the growth inhibition is -9% in assay [1] (setting [7]); -7% in assay [1] (setting [8]); -17.1% in assay [1] (at 50.0 µM); -3% in assay [2] (setting [7]); -4% in assay [2] (setting [8]); 8.3% in assay [2] (at 50.0 µM). In addition, the growth inhibition in assay [3] (setting [7]) was -5%; in assay [3] (setting [8]) it was 1%; in assay [3] (at 50.0 µM), 14.7%; in assay [4] (setting [7]), -13%; in assay [4] (setting [8]), -20%; in assay [4] (at 50.0 µM), 75.3% (active). For the same compound, the growth inhibition in assay [5] (setting [7]) is -4%; in assay [5] (setting [8]), -1%; in assay [5] (at 50.0 µM) it was -6.4%; in assay [6] (setting [7]), -9%; in assay [6] (setting [8]), -9%; in assay [6] (at 50.0 µM) it was -25.1%.
Take `CCCCCCCCCCCCCCCCSC(=NC)NC`: the growth inhibition was 89% (active) in assay [1] (setting [7]); 99% (active) in assay [1] (setting [8]); 99.4% (active) in assay [1] (at 50.0 µM); 98% (active) in assay [2] (setting [7]); 99% (active) in assay [2] (setting [8]); 99.2% (active) in assay [2] (at 50.0 µM). In addition, the growth inhibition in assay [3] (setting [7]) is 98% (active); in assay [3] (setting [8]) it was 100% (active); in assay [3] (at 50.0 µM) it was 99.3% (active); in assay [4] (setting [7]), 25%; in assay [4] (setting [8]) it was 99% (active); in assay [4] (at 50.0 µM) it was 98.2% (active). Moreover, the growth inhibition in assay [5] (setting [7]) was 84% (active); in assay [5] (setting [8]) it was 99% (active); in assay [5] (at 50.0 µM), 99.1% (active); in assay [6] (setting [7]) it was 67%; in assay [6] (setting [8]), 98% (active); in assay [6] (at 50.0 µM), 98.7% (active).
As for `O=C1CCSC(=S)N1c1ccc(Br)c(Cl)c1`, the growth inhibition was 13% in assay [1] (setting [7]); 94% (active) in assay [1] (setting [8]); 39.8% in assay [1] (at 50.0 µM); 9% in assay [2] (setting [7]); 94% (active) in assay [2] (setting [8]); 39.4% in assay [2] (at 50.0 µM). In addition, the growth inhibition is 52% in assay [3] (setting [7]); 99% (active) in assay [3] (setting [8]); 72.3% (active) in assay [3] (at 50.0 µM); -4% in assay [4] (setting [7]); 79% (active) in assay [4] (setting [8]); 12.7% in assay [4] (at 50.0 µM). The growth inhibition in assay [5] (setting [7]) was -4%; in assay [5] (setting [8]) it was 98% (active); in assay [5] (at 50.0 µM), 13.8%; in assay [6] (setting [7]), 29%; in assay [6] (setting [8]) it was 99% (active); in assay [6] (at 50.0 µM), 69.5%.
For the compound `OCCN1COc2cc3c(cc2C1)OCN(CCO)C3`, the growth inhibition in assay [1] (setting [7]) is 1%; in assay [1] (setting [8]) it was 11%; in assay [1] (at 50.0 µM), 17.4%; in assay [2] (setting [7]), -4%; in assay [2] (setting [8]), 1%; in assay [2] (at 50.0 µM), -4.9%. The growth inhibition in assay [3] (setting [7]) is -1%; in assay [3] (setting [8]), 14%; in assay [3] (at 50.0 µM) it was 13.2%; in assay [4] (setting [7]) it was 3%; in assay [4] (setting [8]), -5%; in assay [4] (at 50.0 µM), 42.9%. The growth inhibition was 1% in assay [5] (setting [7]); -3% in assay [5] (setting [8]); -6.35% in assay [5] (at 50.0 µM); -5% in assay [6] (setting [7]); 10% in assay [6] (setting [8]); 16.2% in assay [6] (at 50.0 µM).
`N=C1C(=O)c2ccccc2-c2ccccc21`: the growth inhibition in assay [1] (setting [7]) was -93%; in assay [1] (setting [8]), 97% (active); in assay [1] (at 50.0 µM), 96.3% (active); in assay [2] (setting [7]), -25%; in assay [2] (setting [8]), 99% (active); in assay [2] (at 50.0 µM) it was 96.3% (active). Also, the growth inhibition in assay [3] (setting [7]) is -35%; in assay [3] (setting [8]) it was 98% (active); in assay [3] (at 50.0 µM) it was 97.3% (active); in assay [4] (setting [7]) it was -75%; in assay [4] (setting [8]), 98% (active); in assay [4] (at 50.0 µM), 91.3% (active). The growth inhibition is -20% in assay [5] (setting [7]); 97% (active) in assay [5] (setting [8]); 97% (active) in assay [5] (at 50.0 µM); -86% in assay [6] (setting [7]); 97% (active) in assay [6] (setting [8]); 95.7% (active) in assay [6] (at 50.0 µM).
Consider `CCCCN1CSC(=S)N(Cc2ccccc2)C1`, for which the growth inhibition in assay [1] (setting [7]) is 2%; in assay [1] (setting [8]), 38%; in assay [1] (at 50.0 µM) it was 32.8%; in assay [2] (setting [7]), 3%; in assay [2] (setting [8]) it was 3%; in assay [2] (at 50.0 µM) it was -21.7%. The growth inhibition in assay [3] (setting [7]) is 13%; in assay [3] (setting [8]), 30%; in assay [3] (at 50.0 µM), 10.3%; in assay [4] (setting [7]), 30%; in assay [4] (setting [8]), 25%; in assay [4] (at 50.0 µM), -41.1%. For the same compound, the growth inhibition in assay [5] (setting [7]) is 5%; in assay [5] (setting [8]), 38%; in assay [5] (at 50.0 µM), 23.8%; in assay [6] (setting [7]) it was -10%; in assay [6] (setting [8]), 38%; in assay [6] (at 50.0 µM) it was 31.4%.
Take `OCN(CO)c1ccc2c(c1)Cc1cc(F)ccc1-2`: the growth inhibition in assay [1] (setting [7]) is 34%; in assay [1] (setting [8]) it was 97% (active); in assay [1] (at 50.0 µM), 92.8% (active); in assay [2] (setting [7]), -19%; in assay [2] (setting [8]), 99% (active); in assay [2] (at 50.0 µM) it was 86.2% (active). Moreover, the growth inhibition was 41% in assay [3] (setting [7]); 97% (active) in assay [3] (setting [8]); 51.2% in assay [3] (at 50.0 µM); 1% in assay [4] (setting [7]); 97% (active) in assay [4] (setting [8]); 96.5% (active) in assay [4] (at 50.0 µM). The growth inhibition is -5% in assay [5] (setting [7]); 97% (active) in assay [5] (setting [8]); 90.9% (active) in assay [5] (at 50.0 µM); 59% in assay [6] (setting [7]); 98% (active) in assay [6] (setting [8]); 97.8% (active) in assay [6] (at 50.0 µM).
